In PubChem BioAssay one finds composite z-score data, which are given here for 35 compounds.

SMILES strings stand for the structures.

The assay relates to Inhibin beta A chain (activin A). The experiment in a line: small molecules binding activin A – biochemical, small-molecule microarray, 635 nm fluorescence scan, primary screen (AID 1107).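 Note: mouse activin A protein probed at 4.33 µg/mL on printed slides; score merges bound-protein fluorescence near 667 nm with spot signal-to-noise.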 The note with it: INHBA, higher = more signal.
With `COCCOC(=O)N1C(=O)[C@@]2(c3cc(C#CCCO)ccc31)[C@H](C(=O)N1CCCCCCC1)[C@H]1C(=O)O[C@H](c3ccccc3)[C@H](c3ccccc3)N1[C@@H]2c1ccc(OCCO)cc1`, the composite z-score was found to be 1.67.

Consider `C=CC[C@@]12N=C(c3ccc(OCCCO)cc3)O[C@@H]1c1ccccc1N(C)C2=O`, for which the composite z-score worked out at 1.1.

`O=C1C2C=CC(C(O)Cc3ccccc3)N(n3cnnc3)C2C(=O)N1Cc1ccccc1` (stereo not given) came in with a composite z-score of 0.825.

As for `CCN(CC)c1ccc(N2CC=CC34O[C@@H]5C=CCCOC(=O)C5[C@H]3C(=O)N(CCCCCCO)[C@@H]4C2=O)cc1` (stereo not given in full), the composite z-score is 0.816.

In the case of `O=C1c2ccccc2[C@](Cc2ccccc2I)(C(=O)NCCN2CCOCC2)[C@H](c2ccc(CO)cc2)N1C1CCCCC1`, the composite z-score was determined as 0.821.

As for `[N-]=[N+]=Nc1ccccc1[C@@H]1OC(c2ccc(OCCCO)cc2)=N[C@]1(CCS(=O)(=O)c1ccccc1)C(N)=O`, the composite z-score stood at 0.992.

Turning to `CN(C)C(=O)[C@@]1(CCS(=O)(=O)c2ccccc2)COC(c2ccc(OCCCO)cc2)=N1`, the composite z-score is 1.04.

For `CC(C)C[C@@H]1NC(=O)[C@@H]2C[C@H](C(=O)O)[C@H](c3cccc(OCCO)c3)N2C1=O`, the composite z-score was -0.513.

In turn, `CCOC(=O)C[C@H]1[C@H](OC(=O)c2ccc(-c3ccccc3)cc2)[C@@H](NC(=O)Cc2ccc(OC)cc2)c2cc(OCCCO)ccc2N1C(=O)c1ccccc1` had a composite z-score of 0.407.

The compound `C=C(CCCC)/C(=C/C[C@H](OC(C)=O)c1ccccc1OCCO)c1cc(C(=O)OC)ccc1OC` yielded a composite z-score of 1.12.

For `C=CCC(OC(C)=O)[C@@H]1[C@@H](N(Cc2ccc(-c3ccccc3)cc2)C(=O)c2cccc3ccccc23)c2cc(OCCCO)ccc2N1C(=O)c1ccc(-c2ccccc2)cc1` (stereo not given in full), the composite z-score amounted to 1.09.

In turn, `Cc1ccc(S[C@]2(C(=O)NCCCN(C)C)CC(=O)N(Cc3cc(C(F)(F)F)cc(C(F)(F)F)c3)[C@@H]2c2ccc(CO)cc2I)cc1` showed a composite z-score of 0.835.

Compound `CCC[C@@H]1C[C@@]1(CCC)[C@@H](NC(=O)c1ccccc1)c1cccc(Cl)c1` yielded a composite z-score of 1.08.

Compound `COc1ccccc1CN1C(=O)c2ccccc2[C@@]2(Cc3ccccc3N(CC(C)C)C2=O)[C@@H]1c1ccc(CO)cc1` yielded a composite z-score of 0.522.

Regarding `Cc1ccc(N2C(=O)c3ccccc3[C@@H](C(=O)NC3CC3)[C@@H]2c2ccc(CO)cc2)nc1`, the composite z-score is -0.314.

Regarding `C=C[C@H](CO[Si](CC)(CC)CC)N(Cc1ccc(OC(C)=O)c(OC)c1)S(=O)(=O)c1ccc(Br)cc1`, the composite z-score is 1.1.

The compound `O=C1NC(=O)C2C1C=CC(C(O)c1cc(C(F)(F)F)cc(C(F)(F)F)c1)N2Nc1ccccn1` (stereo not given) displayed a composite z-score of 1.33.

`C[N+](C)(C)CCCC[C@@H]1NC(=O)[C@H]2C[C@@H](C(=O)NCCCCCCNC(=O)CS)[C@@H](c3cccc(OCCO)c3)N2C1=O` showed a composite z-score of -0.57.

On to `CC(C)NC(=O)[C@@H]1c2ccccc2C(=O)N(C2Cc3ccccc3C2)[C@H]1c1ccc(CO)cc1`, for which the composite z-score came out at 0.175.

The compound `C=C(CC1([C@@H](NP(=O)(c2ccccc2)c2ccccc2)[C@H]2C[C@@H]2CCCC)CC1)c1ccccc1` gave a composite z-score of 0.705.

On to `CCOC(=O)C[C@H]1[C@H](OC(=O)c2ccc(C(=O)c3ccccc3)cc2)[C@@H](NC(=O)c2ccc3ccccc3n2)c2cc(OCCCO)ccc2N1C(=O)c1ccccc1`, for which the composite z-score is -0.177.

Take `O=C1C[C@@](C(=O)NCCN2CCOCC2)(c2ccc([N+](=O)[O-])cc2)[C@@H](c2ccc(CO)cc2)N1CC12CC3CC(CC(C3)C1)C2`: the composite z-score was found to be 0.403.

In the case of `CC(C)=CCN[C@H](CO)c1ccccc1`, the composite z-score turned out to be 1.01.

Regarding `COC(=O)[C@@]1(Cc2ccc(OC)cc2)[C@H]2c3cc(C(=O)N(C)C)n(C)c3C[C@H]2CN1C(=O)c1ccccc1`, the composite z-score is 0.511.

`CN1C(=O)C2C=CC(C(O)c3ccc([N+](=O)[O-])cc3)N(N3CCCCC3)C2C1=O` (stereo not given): the composite z-score worked out at 1.23.

Regarding `CC(=O)n1cc(C(O)C2C=CC3C(=O)N(c4ccccc4)C(=O)C3N2Nc2ccc([N+](=O)[O-])cc2)c2ccccc21` (stereo not given), the composite z-score was 0.783.

On to `O=C(c1ccccc1)N1Cc2ccccc2C[C@@]2(COC(c3ccc(OCCCO)cc3)=N2)C1=O`, for which the composite z-score turned out to be 0.7.

For the compound `O=C(c1ccccc1)N1C(=O)[C@]2(COC(c3ccc(OCCCO)cc3)=N2)Cc2ccccc21`, the composite z-score worked out at 0.424.

With `CCCC[C@@H]1C[C@H]1[C@@H](NC(=O)c1ccccc1)c1ccc(C(=O)OC)cc1`, the composite z-score stood at 1.19.

`COc1cc2c(cc1O)C(C1CC1)N(Cc1sc3ccccc3c1Cl)CC2` (stereo not given) registered a composite z-score of 1.48.

`O=C1N(Cc2ccccc2)c2ccccc2[C@@H]2OC(c3ccc(OCCCO)cc3)=N[C@]12CCS(=O)(=O)c1ccccc1`: the composite z-score came out at 1.07.

Take `CO[C@H]1O[C@H](CO)[C@@H](OC(=O)Nc2cccc(F)c2)[C@H](OC(=O)Nc2ccccc2)[C@@H]1OC(=O)Nc1ccccc1`: the composite z-score was 0.489.

In turn, `COc1ccc(CCNC(=O)[C@@]2(Sc3ccc(C)cc3)CC(=O)N(C(C)C)[C@@H]2c2ccc(CO)cc2I)cc1` had a composite z-score of 1.08.

`Cc1ccc(S[C@]2(C(=O)NCCCN(C)C)CC(=O)N(Cc3cc(C(F)(F)F)cc(C(F)(F)F)c3)[C@@H]2c2ccc(CO)cc2)cc1` gave a composite z-score of 0.798.

Turning to `CC(C)NC(=O)[C@@]1(c2ccc([N+](=O)[O-])cc2)CC(=O)N(C2CCCCC2)[C@@H]1c1ccc(CO)cc1I`, the composite z-score was -0.524.
